Experimental data: PubChem BioAssay (NCI)
The panel holds about 79,000 compounds, 15% with a hit somewhere; the sample as a whole holds those more often. Active and inactive are the calls of the source. Cut-off read from the data, not from the text of the source: active = growth inhibition above about 70%; inactive = the rest. Where a SMILES comes first, the peptide text is derived from it. Bridges are numbered along the chain shown (N, C = ends). Roman numbers before positions name the chains, in order. [ ]: non-standard residue; d: D form. The star is where a group is joined. Quinoxaline2carbonyl = O=C(c1cnc2ccccc2n1)*; NMeV = CN[CH](C(=O)O)C(C)C; NMeC = CN[CH](CS)C(=O)O

Test: NCI Yeast Anticancer Drug Screen. Data for the cln2 rad14 strain (AID 165);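 note: 0% = growth equal to vehicle treated cultures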
Details: S. cerevisiae cln2 rad14 strain, at 50.0 µM, stronger effect = higher value
Summary of the method: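 Each compound was tested on cln2 rad14 yeast. Inhibition of growth was calculated against vehicle-exposed controls.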

SMILES	growth inhibition
[N-]=[N+]=CC(=O)CCC(=O)C=[N+]=[N-]	-19.5% (inactive)
CC(=O)CCC(=O)O.[Ni]	-27.4% (inactive)
CCN1/C(=C/C=C2\CCC(/C=C/c3sc4ccc(Cl)cc4[n+]3CC)=C2N(c2ccccc2)c2ccccc2)Sc2ccc(Cl)cc21	4.05% (inactive)
Cn1cnc([N+](=O)[O-])c1[Se]c1nc(N)nc2nc[nH]c12	15.2% (inactive)
CCC1(CCBr)C(=O)NC(=O)NC1=O	-34.5% (inactive)
O=C(CBr)OCCOC(=O)CBr	14.4% (inactive)
Cc1ncc([N+](=O)[O-])n1C(C)C(=O)Nc1ccc(N(CCCl)CCCl)cc1 (stereo not given)	-2.3% (inactive)
O=S(=O)(Nc1ccc(-c2ccccc2)cc1)c1ccc([As](=O)(O)O)cc1	-1.65% (inactive)
Cc1ccc([NH-])cc1.Cc1ccc([NH-])cc1.[Cl][Pt+2][Cl]	-61.7% (inactive)
[Se]=[Mo]=[Se]	-18% (inactive)
CN(C)C1(c2ccc3ccccc3c2)CSC1	-16.2% (inactive)
C=C[C](=C)[Pb]([CH2]C)([CH2]C)[CH2]C	13.7% (inactive)
CC(=O)CC(C)=O.CC(=O)CC(C)=O.CC(=O)CC(C)=O.[La]	19.1% (inactive)
CCOc1ccc2ccccc2c1OP(=O)(OCC)OCC	29.6% (inactive)
CC12CCC3C4CCC(=O)C=C4CCC3C1CC1CC(=O)OC12 (stereo not given)	-7.95% (inactive)
CC1NC(=O)C(NC(=O)c2cnc3ccccc3n2)COC(=O)C(C(C)C)N(C)C(=O)C2CSSCC(C(=O)N(C)C(C(C)C)C(=O)OCC(NC(=O)c3cnc4ccccc4n3)C(=O)NC(C)C(=O)N2C)N(C)C1=O (stereo not given) (I: Quinoxaline2carbonyl-SA[NMeC][NMeV] / II: Quinoxaline2carbonyl-SA[NMeC][NMeV]; ester I:1-II:C, I:C-II:1; disulfide I:3-II:3; configuration not given here)	86.7% (active)
CN(N)/N=N/c1nc[nH]c1[N+](=O)[O-]	4.85% (inactive)
C[N+](C)(C)CC1CCC/C1=N/O (stereo not given)	9.95% (inactive)
CCCn1cc2c3c(cccc31)[C@H]1C[C@@H](C)CN(C)[C@@H]1C2	45.1% (inactive)

SMILES	growth inhibition
CNC(C)Cc1ccccc1OC (stereo not given)	2.65% (inactive)
CO[C@H](C)[C@](O)(C(=O)OCC1=CCN2CC[C@@H](O)[C@H]12)C(C)C	1.25% (inactive)
CC1CN=C(NCc2ccccc2)S1 (stereo not given)	21.9% (inactive)
C#CC1(OC(C)=O)CCC2C3CCC4=CC(=O)CCC4(C)C3CCC21C (stereo not given)	-11.2% (inactive)
NC(c1ccccc1)P(=O)(O)O (stereo not given)	5.85% (inactive)
CNC(=O)O/N=C(\SC)C(=O)N(C)C	-31.2% (inactive)
Cc1cccc(C)c1NC(N)=S	-86.7% (inactive)
CCC[As](=O)(O)CC[As](=O)(O)CCC	-3.05% (inactive)
C=[CH][Pb]([CH]=C)([CH]=C)[O]C(C)=O	98.8% (active)
Cc1nc2ccccc2c(=O)n1-c1ccccc1	15.9% (inactive)
O=[N+]([O-])c1cccc(C(Cl)Cl)c1	22.1% (inactive)
COC(=O)C1=C(O)C(C(=O)OC)C2/C(=[N+](/[O-])O)c3c(cc([N+](=O)[O-])cc3[N+](=O)[O-])C1C2[N+](=O)[O-] (stereo not given)	66.3% (inactive)
CC(=O)Cc1c[nH]c2ccccc12	-1.5% (inactive)
CN1CN(c2ccccc2)C2(CCN(CCC3COc4ccccc4O3)CC2)C1=O (stereo not given)	-1.4% (inactive)
C[As+](c1ccccc1)(c1ccccc1)c1cccc2ccccc12	-10.1% (inactive)
C=CCOCN1c2cc(OC)c([C@@]3(C(=O)OC)C[C@@H]4CN(CCc5c3[nH]c3ccccc53)C[C@](O)(CC)C4)cc2[C@@]23CCN4CC=C[C@@](CC)([C@@H](OC(C)=O)[C@](O)(C(=O)OC)[C@H]12)[C@H]43	0.2% (inactive)
CS(=N)(=O)CCC(N)P(=O)(O)O (stereo not given)	13.9% (inactive)
Cc1ccc(S(=O)(=O)Nc2cc(C)cc(CCN)c2C)cc1	4.75% (inactive)
CCN(CC)CCn1c(=O)c2ccccc2n(CCN(CC)CC)c1=O	20.8% (inactive)

Test: NCI Yeast Anticancer Drug Screen. Data for the bub3 strain (AID 167)
Details: S. cerevisiae bub3 mutant strain, at 50.0 µM, stronger effect = higher value
Summary of the method: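 Mutant yeast screening strain plus compound; vehicle-treated cultures serve as the 0% inhibition reference.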

SMILES	growth inhibition
[N-]=[N+]=CC(=O)CCC(=O)C=[N+]=[N-]	-20.6% (inactive)
CC(=O)CCC(=O)O.[Ni]	-7.65% (inactive)
CCN1/C(=C/C=C2\CCC(/C=C/c3sc4ccc(Cl)cc4[n+]3CC)=C2N(c2ccccc2)c2ccccc2)Sc2ccc(Cl)cc21	57.4% (inactive)
CCC1(CCBr)C(=O)NC(=O)NC1=O	21.6% (inactive)
O=C(CBr)OCCOC(=O)CBr	28.5% (inactive)
Cc1ncc([N+](=O)[O-])n1C(C)C(=O)Nc1ccc(N(CCCl)CCCl)cc1 (stereo not given)	-4.65% (inactive)
O=S(=O)(Nc1ccc(-c2ccccc2)cc1)c1ccc([As](=O)(O)O)cc1	18.9% (inactive)
Cc1ccc([NH-])cc1.Cc1ccc([NH-])cc1.[Cl][Pt+2][Cl]	3.55% (inactive)
[Se]=[Mo]=[Se]	-7.05% (inactive)
CN(C)C1(c2ccc3ccccc3c2)CSC1	-29.8% (inactive)
C=C[C](=C)[Pb]([CH2]C)([CH2]C)[CH2]C	-10.6% (inactive)
CC(=O)CC(C)=O.CC(=O)CC(C)=O.CC(=O)CC(C)=O.[La]	-4.6% (inactive)
CCOc1ccc2ccccc2c1OP(=O)(OCC)OCC	40.4% (inactive)
CC12CCC3C4CCC(=O)C=C4CCC3C1CC1CC(=O)OC12 (stereo not given)	11.7% (inactive)
CC1NC(=O)C(NC(=O)c2cnc3ccccc3n2)COC(=O)C(C(C)C)N(C)C(=O)C2CSSCC(C(=O)N(C)C(C(C)C)C(=O)OCC(NC(=O)c3cnc4ccccc4n3)C(=O)NC(C)C(=O)N2C)N(C)C1=O (stereo not given) (I: Quinoxaline2carbonyl-SA[NMeC][NMeV] / II: Quinoxaline2carbonyl-SA[NMeC][NMeV]; ester I:1-II:C, I:C-II:1; disulfide I:3-II:3; configuration not given here)	88.2% (active)
CN(N)/N=N/c1nc[nH]c1[N+](=O)[O-]	-12.1% (inactive)
C[N+](C)(C)CC1CCC/C1=N/O (stereo not given)	26.8% (inactive)
CCCn1cc2c3c(cccc31)[C@H]1C[C@@H](C)CN(C)[C@@H]1C2	44% (inactive)
CNC(C)Cc1ccccc1OC (stereo not given)	-4.55% (inactive)

SMILES	growth inhibition
CO[C@H](C)[C@](O)(C(=O)OCC1=CCN2CC[C@@H](O)[C@H]12)C(C)C	-23.8% (inactive)
CC1CN=C(NCc2ccccc2)S1 (stereo not given)	-1.05% (inactive)
C#CC1(OC(C)=O)CCC2C3CCC4=CC(=O)CCC4(C)C3CCC21C (stereo not given)	-8.8% (inactive)
NC(c1ccccc1)P(=O)(O)O (stereo not given)	-8.75% (inactive)
CNC(=O)O/N=C(\SC)C(=O)N(C)C	-3.1% (inactive)
Cc1cccc(C)c1NC(N)=S	6% (inactive)
CCC[As](=O)(O)CC[As](=O)(O)CCC	0.8% (inactive)
C=[CH][Pb]([CH]=C)([CH]=C)[O]C(C)=O	98.2% (active)
Cc1nc2ccccc2c(=O)n1-c1ccccc1	10.9% (inactive)
O=[N+]([O-])c1cccc(C(Cl)Cl)c1	12.1% (inactive)
COC(=O)C1=C(O)C(C(=O)OC)C2/C(=[N+](/[O-])O)c3c(cc([N+](=O)[O-])cc3[N+](=O)[O-])C1C2[N+](=O)[O-] (stereo not given)	67.8% (inactive)
CC(=O)Cc1c[nH]c2ccccc12	-28.2% (inactive)
CN1CN(c2ccccc2)C2(CCN(CCC3COc4ccccc4O3)CC2)C1=O (stereo not given)	-4.45% (inactive)
C[As+](c1ccccc1)(c1ccccc1)c1cccc2ccccc12	26.1% (inactive)
C=CCOCN1c2cc(OC)c([C@@]3(C(=O)OC)C[C@@H]4CN(CCc5c3[nH]c3ccccc53)C[C@](O)(CC)C4)cc2[C@@]23CCN4CC=C[C@@](CC)([C@@H](OC(C)=O)[C@](O)(C(=O)OC)[C@H]12)[C@H]43	-0.05% (inactive)
CS(=N)(=O)CCC(N)P(=O)(O)O (stereo not given)	-50.5% (inactive)
Cc1ccc(S(=O)(=O)Nc2cc(C)cc(CCN)c2C)cc1	5.5% (inactive)
CCN(CC)CCn1c(=O)c2ccccc2n(CCN(CC)CC)c1=O	12.7% (inactive)
